Data from PubChem BioAssay.
“And” between values parts separate entries of the source, which are not always exact repeats. Equal entries are not always repeated. For some of these results: Measured potencies and affinities stand elsewhere. A structure can be active in one record and inactive in another. The source made the active and inactive calls. Unless noted, how the calls were made is not given here.

Experiments:
[1] = antimalarial activity against Dd2 strain (AID 2302;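 active means growth inhibition above 50% at the single 2 µM test dose, taken to imply half-maximal potency below 2 µM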;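 further: 0% = DMSO untreated growth and 100% = chloroquine plus artemisinin killed control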); settings: P. falciparum Dd2 in RBCs, LDH growth readout, 72 h; at 2 µM; stronger effect = higher value
[2] = human hepatoma cell viability loss – ATP luminescence, cytotoxicity control for P. falciparum antimalarial project, primary screen (AID 2303;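 active means inhibition above 50%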;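 further: 0% = DMSO wells and 100% = digitonin-killed cells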); settings: HepG2 viability, 24-48 h, at 10 µM, stronger effect = higher value
[3] = target: L-lactate dehydrogenase (Plasmodium falciparum (isolate CDC / Honduras)) (UniProt Q27743); assay: PfLDH activity inhibition – cell lysate, 3D7 strain, counter-screen for P. falciparum growth inhibition project (AID 2304);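 further: 0% = vehicle and 100% = reference inhibitor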; settings: P. falciparum 3D7 crude extract, LDH APAD/NBT absorbance; at 2 µM; stronger effect = higher value
Sequence of L-lactate dehydrogenase (Plasmodium falciparum (isolate CDC / Honduras)) (Q27743 whole entry, looked up): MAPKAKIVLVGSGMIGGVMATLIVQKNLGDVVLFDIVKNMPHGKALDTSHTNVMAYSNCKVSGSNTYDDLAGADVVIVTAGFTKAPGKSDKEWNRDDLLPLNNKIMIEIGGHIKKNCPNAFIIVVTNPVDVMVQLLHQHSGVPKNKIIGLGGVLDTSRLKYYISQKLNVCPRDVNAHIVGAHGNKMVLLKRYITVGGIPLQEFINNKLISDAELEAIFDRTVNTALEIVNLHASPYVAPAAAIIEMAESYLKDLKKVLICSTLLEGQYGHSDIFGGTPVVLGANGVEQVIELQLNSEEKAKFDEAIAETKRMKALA

[4] = inhibition of 3D7 malaria parasite growth – strain 3D7 (AID 2306);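 further: 0% = DMSO wells and 100% = chloroquine plus artemisinin control wells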; settings: P. falciparum 3D7 erythrocytic growth, LDH absorbance, 72 h; at 2 µM; stronger effect = higher value
[5] = target: Calcium-dependent protein kinase 1 (Plasmodium falciparum (isolate 3D7)) (UniProt P62344); assay: PfCDPK1 kinase inhibitors, biochemical, TCAMS library (AID 1159585; cut-off not given, nearly all actives have IC50 up to about 0.98 µM;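 further: inhibitors leave more ATP so luminescence rises with inhibition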); settings: recombinant PfCDPK1, Kinase-Glo ATP depletion luminescence
Sequence of Calcium-dependent protein kinase 1 (Plasmodium falciparum (isolate 3D7)) (P62344 whole entry, looked up): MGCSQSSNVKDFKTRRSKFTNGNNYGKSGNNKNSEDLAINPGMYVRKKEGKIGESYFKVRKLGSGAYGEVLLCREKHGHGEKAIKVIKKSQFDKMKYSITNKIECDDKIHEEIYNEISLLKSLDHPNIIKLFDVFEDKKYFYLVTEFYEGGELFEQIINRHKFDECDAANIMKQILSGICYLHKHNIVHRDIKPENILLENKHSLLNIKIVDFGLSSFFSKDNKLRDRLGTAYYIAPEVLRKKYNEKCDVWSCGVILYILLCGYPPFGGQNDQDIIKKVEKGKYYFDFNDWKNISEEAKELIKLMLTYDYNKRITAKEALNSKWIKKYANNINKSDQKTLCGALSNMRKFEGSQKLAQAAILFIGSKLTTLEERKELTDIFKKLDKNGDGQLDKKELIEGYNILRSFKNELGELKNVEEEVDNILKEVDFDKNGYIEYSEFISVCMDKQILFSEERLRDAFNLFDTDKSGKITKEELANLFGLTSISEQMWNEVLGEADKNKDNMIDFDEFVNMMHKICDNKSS

[6] = target: Plasmodium falciparum protein kinase 6 (PK6, PF3D7_1337100) (UniProt Q8IDW1); assay: PfPK6 kinase inhibitors, biochemical, TCAMS library (AID 1159586); settings: recombinant PfPK6, Kinase-Glo ATP depletion luminescence
Sequence of Plasmodium falciparum protein kinase 6 (PK6, PF3D7_1337100) (Q8IDW1 1-305): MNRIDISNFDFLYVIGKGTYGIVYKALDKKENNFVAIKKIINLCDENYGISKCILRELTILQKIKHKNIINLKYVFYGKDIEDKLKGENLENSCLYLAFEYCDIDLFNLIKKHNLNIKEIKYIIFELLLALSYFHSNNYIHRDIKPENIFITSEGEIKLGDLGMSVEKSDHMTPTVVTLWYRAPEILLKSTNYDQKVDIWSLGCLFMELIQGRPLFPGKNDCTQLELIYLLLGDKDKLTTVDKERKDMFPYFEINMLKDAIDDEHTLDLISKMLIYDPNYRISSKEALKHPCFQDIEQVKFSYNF

[7] = target: Protein kinase 7 (PK7), Plasmodium falciparum 3D7 (PF3D7_0213400) (UniProt Q7YTF7); assay: inhibition of Plasmodium PK7 catalytic activity – biochemical, TCAMS antimalarial set, Kinase-Glo luminescence (AID 1159587); settings: recombinant PfPK7, Kinase-Glo ATP depletion luminescence
Sequence of Protein kinase 7 (PK7), Plasmodium falciparum 3D7 (PF3D7_0213400) (Q7YTF7 1-343): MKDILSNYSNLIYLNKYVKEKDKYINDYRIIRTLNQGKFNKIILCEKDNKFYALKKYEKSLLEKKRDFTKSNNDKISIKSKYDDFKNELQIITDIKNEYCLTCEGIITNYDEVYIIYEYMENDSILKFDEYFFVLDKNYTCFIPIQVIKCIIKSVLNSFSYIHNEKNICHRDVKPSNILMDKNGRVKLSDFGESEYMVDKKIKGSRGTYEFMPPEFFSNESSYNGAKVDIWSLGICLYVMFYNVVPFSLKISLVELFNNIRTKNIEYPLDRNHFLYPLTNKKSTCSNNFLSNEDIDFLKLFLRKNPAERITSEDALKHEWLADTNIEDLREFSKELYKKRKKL

[8] = target: Calcium-dependent protein kinase 4 (Plasmodium falciparum (isolate 3D7)) (UniProt Q8IBS5); assay: PfCDPK4 kinase inhibitors, biochemical, TCAMS library (AID 1159588; cut-off not given, nearly all actives have IC50 up to about 0.91 µM); settings: recombinant PfCDPK4, Kinase-Glo ATP depletion luminescence
Sequence of Calcium-dependent protein kinase 4 (Plasmodium falciparum (isolate 3D7)) (Q8IBS5 whole entry, looked up): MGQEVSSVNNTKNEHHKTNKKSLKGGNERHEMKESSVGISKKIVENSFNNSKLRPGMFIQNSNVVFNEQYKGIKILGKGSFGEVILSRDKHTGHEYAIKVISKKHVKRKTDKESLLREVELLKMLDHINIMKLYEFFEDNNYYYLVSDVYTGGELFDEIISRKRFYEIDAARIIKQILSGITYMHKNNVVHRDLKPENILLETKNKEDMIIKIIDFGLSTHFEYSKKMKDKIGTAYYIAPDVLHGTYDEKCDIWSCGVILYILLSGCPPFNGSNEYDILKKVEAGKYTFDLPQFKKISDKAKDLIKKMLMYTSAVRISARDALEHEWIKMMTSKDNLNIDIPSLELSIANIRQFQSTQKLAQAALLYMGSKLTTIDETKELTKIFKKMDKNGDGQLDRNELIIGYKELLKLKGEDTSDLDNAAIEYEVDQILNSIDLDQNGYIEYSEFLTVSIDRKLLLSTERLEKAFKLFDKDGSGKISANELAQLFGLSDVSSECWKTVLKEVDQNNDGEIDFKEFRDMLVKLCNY

CC(C)CNCc1cccc(-c2ccc(CN(C(=O)Nc3ccccc3)C3CCN(Cc4ccccc4)CC3)cc2)c1
inactive: inhibition [2] 41% | inhibition [3] -2% | outcome [5] | outcome [6] | outcome [7] | outcome [8]
active: growth inhibition [1] 61% | growth inhibition [4] 101%

N#Cc1c(Cl)cccc1Oc1ccc(S(=O)(=O)NC2CCC(CN3CCC(c4c[nH]c5ccccc45)CC3)CC2)cc1 (stereo not drawn)
active: growth inhibition [4] 101% and 85%
inactive: growth inhibition [1] 36% and 16% | inhibition [2] 31% and 29% | inhibition [3] 3% and -3% | outcome [5] | outcome [6] | outcome [7] | outcome [8]

Cc1nc(C)c(-c2ccc(Oc3ccc(OC(F)(F)F)cc3)cc2)c(OC(=O)N(CCNC(C)C)C(C)C)c1Br
inactive: inhibition [2] 35% | inhibition [3] -2% | outcome [5] | outcome [6] | outcome [7] | outcome [8]
active: growth inhibition [1] 97% | growth inhibition [4] 98%

CNCCN(C)C(=O)Oc1c(Cl)c(C)nc(C)c1-c1ccc(Oc2ccc(OC(F)(F)F)cc2)cc1
inactive: inhibition [2] -2% | inhibition [3] -2% | outcome [5] | outcome [6] | outcome [7] | outcome [8]
active: growth inhibition [1] 96% | growth inhibition [4] 97%

CCCCC1(NC(=O)[C@H](CC(C)C)Nc2ccc(C#N)c3ccccc23)CCCCC1
inactive: growth inhibition [1] 47% | inhibition [2] 37% | inhibition [3] 5% | outcome [5] | outcome [6] | outcome [7] | outcome [8]
active: growth inhibition [4] 96%

O=C(/C=C/c1c(Cl)cccc1Cl)NC1CCC(CN2CCC(c3c[nH]c4ccccc34)CC2)CC1 (stereo not drawn)
54% (active) and 39% (inactive): inhibition [2]
inactive: growth inhibition [1] 42% and 21% | inhibition [3] -4% and 4% | outcome [5] | outcome [6] | outcome [7] | outcome [8]
active: growth inhibition [4] 93% and 100%

CC(Cc1ccc(Oc2ccccc2)cc1)NCC(O)c1cccc(C(F)(F)F)c1 (stereo not drawn)
active: growth inhibition [1] 99% | growth inhibition [4] 98%
inactive: inhibition [2] 16% | inhibition [3] 4% | outcome [5] | outcome [6] | outcome [7] | outcome [8]

CC1(C)CCCN(C(=O)Cc2ccc3c(c2)CCCC3)C1CN1CC=CC1 (stereo not drawn)
inactive: growth inhibition [1] 1% | inhibition [2] -3% | inhibition [3] -1% | outcome [5] | outcome [6] | outcome [7] | outcome [8]
active: growth inhibition [4] 98%

COCCNCc1ccc(-c2cccc(CN(C(=O)CCC3CCCC3)C3CCN(Cc4ccccc4)CC3)c2)cc1
active: growth inhibition [1] 86% | inhibition [2] 50% | growth inhibition [4] 91%
inactive: inhibition [3] -2% | outcome [5] | outcome [6] | outcome [7] | outcome [8]

CC[C@H]1CN2CC[C@@H]1C[C@H]2[C@H](O)c1cc(N2CCC(O)CC2)nc2ccc(OC)cc12
inactive: inhibition [2] 15% | inhibition [3] 3% | outcome [5] | outcome [6] | outcome [7] | outcome [8]
active: growth inhibition [1] 92% | growth inhibition [4] 99%

Cc1cccc(C(=O)Nc2ccnc(N(C)C3CCN(Cc4cccc(O)c4)CC3)c2)c1
inactive: inhibition [2] 5% | inhibition [3] -1% | outcome [5] | outcome [6] | outcome [7] | outcome [8]
active: growth inhibition [1] 62% | growth inhibition [4] 89%
